Most compounds without a hit are left out; they make up all but 2.8% or so of the library.
HTRA1 inhibitor = blocks human HTRA1 serine peptidase. Q92743. inhibition, % at 5.96 µM. recombinant HTRA1, FP-rhodamine activity-based probe, fluorescence polarization. actives 0.5% (n = 340,000); in the data active = inhibition above about 36%
PAFAH1B3 FP inh = inhibitors of human PAFAH1B3 | actives 0.28% (n = 340,000) | AID 492972 | recombinant PAFAH1B3, FP-rhodamine probe, fluorescence polarization | inhibition, % at 3.39 µM;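 active = inhibition above the screen-wide average of all tested compounds plus 3 SD, cut at about 25% in these data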
Target sequence (Q15102 whole entry, looked up): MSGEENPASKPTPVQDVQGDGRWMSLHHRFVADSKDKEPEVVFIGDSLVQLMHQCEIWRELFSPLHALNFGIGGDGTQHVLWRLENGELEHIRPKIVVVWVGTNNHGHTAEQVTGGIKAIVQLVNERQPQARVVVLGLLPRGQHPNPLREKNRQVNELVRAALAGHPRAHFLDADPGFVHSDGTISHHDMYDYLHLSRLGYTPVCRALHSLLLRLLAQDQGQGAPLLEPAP
pPAFAH inh = pPAFAH (human) enzyme inhibition; actives 1.5% (n = 330,000); inhibition, % at 3.39 µM; Q13093; recombinant pPAFAH, FP-rhodamine probe fluorescence polarization;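 active = inhibition above the mean inhibition across the screen plus 3 SD, cut at about 25% in these data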;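 also: inhibitors block binding of the rhodamine activity-based probe so polarization drops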
PAFAH1B2 FP inh = PAFAH1B2 (human) inhibition | P68402 | recombinant PAFAH1B2, FP-rhodamine activity probe, fluorescence polarization | inhibition, % at 3.39 µM | actives 1.2% (n = 340,000) | AID 492953;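 active = inhibition above the mean of all tested compounds plus 3 SD, cut at about 24% in these data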
Target sequence (P68402 whole entry, looked up): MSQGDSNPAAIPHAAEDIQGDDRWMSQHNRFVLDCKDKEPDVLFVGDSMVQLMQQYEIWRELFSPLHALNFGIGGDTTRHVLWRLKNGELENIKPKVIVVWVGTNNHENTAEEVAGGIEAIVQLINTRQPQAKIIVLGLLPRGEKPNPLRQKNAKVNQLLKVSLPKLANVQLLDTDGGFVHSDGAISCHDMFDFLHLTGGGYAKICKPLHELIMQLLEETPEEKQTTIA
PAFAH2 inh = inhibitors of human PAFAH2; Q99487; recombinant PAFAH2, FP-rhodamine activity probe, fluorescence polarization; inhibition, % at 3.39 µM; actives 0.99% (n = 340,000); AID 492956;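 active = inhibition above the mean over all tested compounds plus 3 SD, cut at about 30% in these data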;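 also: inhibitors block probe labeling of enzyme so polarization drops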
DAGLB inh = blocks human DAGLB lipase activity; AID 504411; inhibition, % at 5.17 µM; HEK293T DAGLB membrane lysate, EnzChek fluorogenic substrate; Q8NCG7; actives 0.059% (n = 340,000); in the data active = inhibition above about 34%
Each line names hits and unclear results; the compound was inactive in the other large screens.

Nc1[nH]n2c(=O)c3c(nc2c1N=Nc1ccccc1)CCCC3	none
O=C(CCC1CCCC1)NNC(=O)c1ccc(F)cc1	none
COc1ccc(CCNC(=O)C2CC(=O)N(c3ccc(C)cc3)C2)cc1OC (stereo not drawn)	none
O=C(COC(=O)C1CCC1)Nc1cccc(Cl)c1	none
O=C(/C=C/c1ccccc1)NCCSc1ccc(Cl)cc1	PAFAH1B2 FP inh 28.8
C[C@H](NC(=O)c1nc[nH]c1C(=O)NCC(=O)OCc1ccccc1)c1ccccc1	PAFAH1B2 FP inh 34
O=C(NNc1c2ccccc2nc2ccccc12)c1cccc(O)c1	pPAFAH inh 25.6
Cc1cc(C)cc(N=Cc2ccc([N+](=O)[O-])s2)c1	none
COc1ccc(Nc2nc(N)c(C(=O)c3ccc(F)cc3)s2)cc1	pPAFAH inh 31
N#CC1=C(N)NC(SCc2ccc(F)cc2)=C(C#N)C12CCCCC2	PAFAH1B2 FP inh 28
O=C(CCl)N1CCN(S(=O)(=O)c2ccc3c(c2)CCC3)CC1	none
CCS(=O)(=O)C1=NN2C(=N)/C(=C\c3ccc(OS(=O)(=O)c4ccccc4)cc3)C(=O)N=C2S1	none
COc1ccccc1C(=O)NNC(=O)C(=O)NC1CCCCC1	none
CCOc1ccc(N(CC(=O)NCCSCc2ccccc2)S(=O)(=O)c2ccccc2)cc1	pPAFAH inh 28
O=C(COC(=O)c1ccc(Br)o1)Nc1ncc(Cl)cc1Cl	none
COc1ccc(/C=C2\C(=O)ON=C2c2ccccc2)cc1	none
O=C1C(=O)C(c2ccccc2)C(=O)C1c1ccccc1 (stereo not drawn)	PAFAH1B2 FP inh 32 (no result: pPAFAH inh)
Cc1ccc(S(=O)(=O)NCCSCc2ccccc2)cc1	none
NC(=O)c1ccc(N=Cc2ccc([N+](=O)[O-])s2)cc1	PAFAH2 inh 59.6
CN(CC(=O)Nc1ccc(F)cc1)C(=O)c1cc(-c2ccco2)nc2ccccc12	pPAFAH inh 27
Cc1nc2ccc(NS(=O)(=O)c3ccc(C)c(C)c3)cc2s1	none
CCOc1ccc(NC(=O)CN2C(=O)COc3ccccc32)cc1	none
O=C(Oc1ccc(-c2ccccc2)cc1)c1ccco1	PAFAH1B2 FP inh 32 (no result: pPAFAH inh)
CCOc1cc(CNCCc2ccc(S(N)(=O)=O)cc2)ccc1OCc1ccc(Cl)cc1	PAFAH1B2 FP inh 28.3
COc1ccc(-c2cc(C(F)(F)F)nc(SCc3cccc(C(=O)O)c3)n2)cc1	none
COc1ccc(NC(=O)CSc2nnc(Cc3cccn3C)n2-c2ccc(C)cc2)cc1OC	pPAFAH inh 32
CCCCCC(=O)Nc1cc(S(=O)(=O)O)cc2cc(S(=O)(=O)O)cc(O)c12	PAFAH1B3 FP inh 34.8, PAFAH2 inh 56.8 (no result: pPAFAH inh)
COc1cccc(NC(=O)CN(C)C(=O)c2cc(-c3ccco3)nc3ccccc23)c1	none
O=C(c1ccccc1Oc1ccc(C(F)(F)F)cc1[N+](=O)[O-])N1CCOCC1	none
Cc1ccc(S(=O)(=O)Oc2ccccc2-c2ccccc2)cc1	none (no result: pPAFAH inh)
Nc1cccc2cc(S(=O)(=O)O)ccc12	PAFAH1B3 FP inh 49.0, PAFAH1B2 FP inh 31.1, PAFAH2 inh 30.1 (no result: pPAFAH inh)
COc1ccc(NC(=O)O/N=C/c2ccc(Br)cc2)cc1	PAFAH1B2 FP inh 46
CSCc1cc(N(C)c2ccccc2)nc(-c2ccccc2)n1	none
CC1(C)CC(NC(=O)C(=O)NCCc2ccc(Cl)cc2)CC(C)(C)N1	none
O=C(O)c1ccc(N=Nc2c(O)[nH]c3ccc(Br)cc23)cc1	PAFAH1B2 FP inh 33
O=C(NCC1COCCO1)c1cc(COc2c(F)cccc2F)on1 (stereo not drawn)	pPAFAH inh 24.9
O=c1c(Cc2c(F)cccc2Cl)c(O)ccn1CCc1c[nH]c2ccccc12	none
O=[N+]([O-])c1ccc(S(=O)(=O)NNC(=S)NCCc2ccccc2)cc1	PAFAH1B2 FP inh 42
Cc1nn(-c2ccccc2)c(Cl)c1/C=N/NC(=O)c1ccccc1NS(=O)(=O)c1cccs1	pPAFAH inh 33
Cc1ccc(NC(=O)COC(=O)c2ccnn2C)cc1	none
O=P(C(=NCCO)NO)(N1CCOCC1)N1CCOCC1	none
Cc1ccc(NC(=O)CN(C)C(=O)c2cc(-c3ccco3)nc3ccccc23)cc1	pPAFAH inh 32
O=[N+]([O-])c1ccc(/C=C/C2=NN(c3ccccc3)C(c3ccco3)C2)o1 (stereo not drawn)	none (no result: pPAFAH inh)
CC(C)c1ccc(S(=O)(=O)N2CCN(C(C)C(=O)Nc3ccccc3-c3ccccc3)CC2)cc1 (stereo not drawn)	none
COc1ccc(C(NC(=O)c2cccnc2)c2cc(Cl)c3cccnc3c2O)cc1OC (stereo not drawn)	HTRA1 inhibitor 45
O=C(CCC1CCCN(C(=O)c2cc(F)ccc2F)C1)N1CCN(c2ccccn2)CC1 (stereo not drawn)	none (no result: PAFAH1B3 FP inh, pPAFAH inh, PAFAH1B2 FP inh, PAFAH2 inh)
CCCCCCCCOC(=O)c1ccc(N)cc1	pPAFAH inh 32, PAFAH2 inh 55
O=C(COC(=O)/C=C/c1ccc(C(F)(F)F)cc1)NCCC1=CCCCC1	none
CCOC(=O)N1CCN(S(=O)(=O)c2ccc(C(=O)N(CCN(CC)CC)c3nc4c(C)cccc4s3)cc2)CC1	none
O[C@H]1C[C@H](c2ccccc2)N(Cc2cccs2)C[C@@H]1n1cc(-c2ccc(F)cc2)nn1	none (no result: PAFAH1B3 FP inh, pPAFAH inh, PAFAH1B2 FP inh, PAFAH2 inh)
COc1ccc(NC(=O)CN(C)C(=O)c2cccc(S(=O)(=O)Nc3ccc(OC)cc3)c2)cc1	pPAFAH inh 32.1
Cc1ccc(S(=O)(=O)NC(CC(C)C)C(=O)Nc2ccncc2)cc1 (stereo not drawn)	PAFAH1B2 FP inh 24.7
CCCNC(=O)c1ccc(-c2nn(C)c(=O)c3ccccc23)cc1	pPAFAH inh 32
CN1CCN(NC(=O)c2cn(-c3ccccc3)nc2-c2ccc(OC(F)F)cc2)CC1	none
CCOc1ccc(CCNC(=O)COC(=O)COc2ccc(Cl)cc2)cc1OCC	pPAFAH inh 26.5
CC(C)c1ccc(/C=N/n2c(COc3ccccc3)n[nH]c2=S)cc1	PAFAH1B2 FP inh 28.8, PAFAH2 inh 34.6
Cc1ccc(NC(=S)NC(=O)/C=C/c2ccco2)c(O)c1	pPAFAH inh 30
Cc1ccc(-n2cccc2/C=C2\C(=N)N3N=C(c4ccco4)SC3=NC2=O)cc1	PAFAH1B2 FP inh 32
Cc1ccc(SC/C(O)=C(\C#N)c2nc3ccccc3s2)cc1	PAFAH1B2 FP inh 28.9
Cn1c(NC(=O)c2cccc(Cn3cc(Cl)cn3)c2)nc2ccccc21	none
O=C1/C(=C\c2ccco2)SC(=S)N1Cc1ccccc1	pPAFAH inh 25
COc1ccc(-c2cn3cccnc3n2)cc1NC(=O)C(C)Oc1ccccc1 (stereo not drawn)	none
COc1ccc(NS(=O)(=O)c2cccc(C(=O)OCC(=O)c3c(N)n(C)c(=O)n(C)c3=O)c2)cc1	pPAFAH inh 29
O=C(N/N=C/c1ccc(O)cc1O)c1ccc(NC(=O)C2CCCCC2)cc1	PAFAH1B3 FP inh 37, PAFAH1B2 FP inh 33
Cc1ccc(NS(=O)(=O)c2ccc3c(c2)CCC(=O)N3)cc1C	none
COc1cc(OC)c(C(=O)NC23CC4CC(CC(C4)C2)C3)cc1OC	none
Cc1cccc(NS(=O)(=O)c2cccc(C(=O)N3CCN(S(=O)(=O)c4ccccc4)CC3)c2)c1	PAFAH1B2 FP inh 29
